Data: the supplement of paper PMC3334620
In all, about 33,000 sequences were measured (“E-score (-0.5 to 0.5)”: median about -0.056, highest 2% from about 0.38 on). Only a selection was taken, and the highest values are over-represented in it overall.

molecular target: Stb4 (UniProt P50104); assay: PBM E-score (8-mer binding enrichment) (E-score (-0.5 to 0.5)); higher = stronger / more preferred TF binding; details: protein concentration: 200 nM; construct: GST-DNA-binding domain
Method: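 Universal 'all 10-mer' protein binding microarrays (Agilent AMADID 015681) probed with GST-tagged S. cerevisiae TFs (full-length or DBD) made by in vitro transcription/translation (PURExpress), about 100-200 nM. Bound TF was detected with fluorescent anti-GST. Each ungapped 8-mer (which stands for itself and its reverse complement) is scored by the PBM enrichment score (E-score), a modified Wilcoxon-Mann-Whitney statistic from -0.5 to +0.5, computed with the Universal PBM Analysis Suite. Scale: above 0.35 generally sequence-specific binding.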

Sequence of UniProt P50104 (P50104 whole entry, the tested form may be a part): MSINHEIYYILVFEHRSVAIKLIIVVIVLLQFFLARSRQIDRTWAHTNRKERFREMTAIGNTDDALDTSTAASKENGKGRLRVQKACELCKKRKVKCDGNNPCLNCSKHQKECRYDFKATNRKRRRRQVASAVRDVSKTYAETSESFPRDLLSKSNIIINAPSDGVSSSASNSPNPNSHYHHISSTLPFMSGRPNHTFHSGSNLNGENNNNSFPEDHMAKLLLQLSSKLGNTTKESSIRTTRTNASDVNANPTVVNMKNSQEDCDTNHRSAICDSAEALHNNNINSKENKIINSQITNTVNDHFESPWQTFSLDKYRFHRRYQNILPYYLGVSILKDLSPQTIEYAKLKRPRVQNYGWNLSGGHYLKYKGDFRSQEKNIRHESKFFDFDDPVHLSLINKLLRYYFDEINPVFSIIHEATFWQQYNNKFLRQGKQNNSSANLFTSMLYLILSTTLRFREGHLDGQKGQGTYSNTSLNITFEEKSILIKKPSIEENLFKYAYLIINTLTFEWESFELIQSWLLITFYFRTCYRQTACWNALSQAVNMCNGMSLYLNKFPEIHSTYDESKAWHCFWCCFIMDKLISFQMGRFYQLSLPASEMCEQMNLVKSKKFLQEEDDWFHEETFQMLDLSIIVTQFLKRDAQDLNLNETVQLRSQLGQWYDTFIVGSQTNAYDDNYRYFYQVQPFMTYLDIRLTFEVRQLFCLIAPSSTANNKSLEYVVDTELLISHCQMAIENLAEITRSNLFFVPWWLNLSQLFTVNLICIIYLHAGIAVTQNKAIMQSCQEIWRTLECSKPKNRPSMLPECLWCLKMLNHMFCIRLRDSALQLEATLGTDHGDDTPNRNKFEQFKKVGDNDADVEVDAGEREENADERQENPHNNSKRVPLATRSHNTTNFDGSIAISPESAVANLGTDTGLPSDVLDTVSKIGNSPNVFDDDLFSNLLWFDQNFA

Sequence | PBM E-score
CTCTCGGA | 0.452
GCGAGCTA | -0.0842
CTGGTGGC | -0.167
ATATCCGG | 0.424
ACGAAGTA | -0.0487
ACTGCATA | -0.135
CCGGGCCG | 0.382
AATCTAAG | -0.107
ACGGAACC | 0.328
CCTCCGCG | 0.159
AACAATGT | -0.0925
GGGAGACA | 0.146
TATTTTGA | -0.151
GTCAGCTA | -0.259
CCATTCCG | 0.35
ACGGATGC | 0.298
CCCTCGCC | -0.217
ATGCTCGC | -0.239
AACTCGCA | -0.278
AACTGGAA | -0.0984
ATGGGTGG | -0.0789
CGCCGGAG | 0.168

Sequence | PBM E-score
ATCTCGGC | 0.442
GCACGGAC | 0.13
GTCGAGGA | -0.239
GCGAGGCA | 0.0697
ACCCGTTA | 0.269
AGTTCCCG | 0.396
CCGAACCC | 0.37
CGAGCCGA | 0.399
CCACGGGA | 0.223
AGTCCCGG | 0.304
ACTGTCTG | -0.0825
AAAAGATT | -0.0765
GCCTTCAA | -0.13
AACTTCCA | 0.132
GGTCGGAC | 0.144
ACAGCTTC | 0.0141
ACGGACGC | -0.0449
CATTCGTA | -0.194
ACCGAGGT | 0.392
GCCGAACC | 0.395
ATATCCCG | 0.306
GATCAGGA | -0.029

Sequence | PBM E-score
CACTGGCA | -0.23
GGGCCGAA | 0.314
CTATCGGA | 0.423
ATTCCGAG | 0.472
CGCGAACC | 0.166
AATAGTCT | -0.236
CGAGATGC | 0.0535
CCGAGCCA | 0.407
AACCCTCA | -0.148
GCGGAAGC | 0.336
GTTCCTTA | 0.0117
CTAGCCAA | -0.0164
AGCATCCG | 0.419
CGTTCGGA | 0.465
CAGGCGGC | 0.067
AAATCTCA | -0.0445
ACAGTCAG | -0.0929
GGAGCGGA | 0.26
CGCGGCGC | 0.106
GTGAAGAA | -0.139
TGTCGTAA | -0.215
ACAGCCAA | -0.135

Sequence | PBM E-score
CCGCTACA | 0.109
ACTTCGGA | 0.458
AGTTTAGG | -0.238
CGGGTTTA | 0.389
GCGTCGTA | 0.0854
GCCCGGTA | 0.263
ATCGGAAG | 0.433
AGGATACA | -0.261
GATCTTCC | 0.285
GCCCGGAA | 0.423
GTCTCGGA | 0.442
ACTTCCCG | 0.354
CGGATGAA | 0.433
AATGATTG | -0.164
CGCGAGAC | -0.0463
CGCCACAA | -0.0226
ACTCGGAA | 0.47
AGATCTGG | -0.188
GTCGCTCA | -0.129
ACGAATCA | -0.0567
GTTTCCAA | -0.1
